Columns and labels:
Experiment in all cases: log2 ratio of Biotin-Ahx-Ub-VS probe labelling (fragment/DMSO); higher = less target engagement (more negative = stronger competition), active = hit call of the paper (q ≤ 0.05, log2 ratio ≤ -1)
Settings in all cases: compound concentration: 200 uM; treatment time: 3 h
USP42 = target: T1, USP42 (UniProt Q9H9J4)
T1 sequence (whole entry): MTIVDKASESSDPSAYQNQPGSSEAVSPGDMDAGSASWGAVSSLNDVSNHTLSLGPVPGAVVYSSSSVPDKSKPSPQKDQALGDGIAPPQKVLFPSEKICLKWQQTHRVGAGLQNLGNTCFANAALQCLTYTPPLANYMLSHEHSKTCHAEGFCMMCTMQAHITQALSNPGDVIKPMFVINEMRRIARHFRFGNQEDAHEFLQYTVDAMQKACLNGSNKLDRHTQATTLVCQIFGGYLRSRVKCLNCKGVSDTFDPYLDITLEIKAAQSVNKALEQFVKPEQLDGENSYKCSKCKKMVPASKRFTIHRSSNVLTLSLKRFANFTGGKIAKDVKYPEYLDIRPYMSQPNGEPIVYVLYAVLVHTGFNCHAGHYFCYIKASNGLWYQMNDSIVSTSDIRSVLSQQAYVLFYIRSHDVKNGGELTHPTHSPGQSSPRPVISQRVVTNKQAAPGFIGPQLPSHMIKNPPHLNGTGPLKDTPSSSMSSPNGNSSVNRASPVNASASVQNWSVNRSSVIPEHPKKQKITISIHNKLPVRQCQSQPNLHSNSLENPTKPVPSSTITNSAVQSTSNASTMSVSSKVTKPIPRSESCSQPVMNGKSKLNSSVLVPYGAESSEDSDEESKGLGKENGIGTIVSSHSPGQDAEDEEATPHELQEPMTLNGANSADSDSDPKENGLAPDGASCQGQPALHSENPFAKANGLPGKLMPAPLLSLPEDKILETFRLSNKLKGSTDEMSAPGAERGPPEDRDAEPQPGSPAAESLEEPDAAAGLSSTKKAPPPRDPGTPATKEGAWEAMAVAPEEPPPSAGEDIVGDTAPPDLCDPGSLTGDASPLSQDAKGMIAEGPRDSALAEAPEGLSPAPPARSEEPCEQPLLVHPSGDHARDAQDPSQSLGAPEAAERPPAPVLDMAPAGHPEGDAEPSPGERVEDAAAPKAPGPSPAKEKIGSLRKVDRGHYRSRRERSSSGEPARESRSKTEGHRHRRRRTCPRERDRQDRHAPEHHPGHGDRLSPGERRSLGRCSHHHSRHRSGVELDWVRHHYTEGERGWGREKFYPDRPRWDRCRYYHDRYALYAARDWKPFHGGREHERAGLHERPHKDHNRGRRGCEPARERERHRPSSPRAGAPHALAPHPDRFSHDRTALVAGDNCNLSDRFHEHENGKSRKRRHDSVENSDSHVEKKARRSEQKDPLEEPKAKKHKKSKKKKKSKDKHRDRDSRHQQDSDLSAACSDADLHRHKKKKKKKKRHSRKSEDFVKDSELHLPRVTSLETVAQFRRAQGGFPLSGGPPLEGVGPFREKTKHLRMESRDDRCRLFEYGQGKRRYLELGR
Method in brief: (§1)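 HEK293T lysate (495 µg per sample, in Tris/CHAPS/IGEPAL buffer with protease inhibitors) was exposed in triplicate for 3 h to fragment at 200 µM or to vehicle, then to Biotin-Ahx-Ub-VS at 0.5 µM final for 1 h. Labelled DUBs were enriched on NeutrAvidin, digested with LysC and trypsin, and analysed by diaPASEF LC-MS/MS. Spectronaut label-free quantities were normalised to the global median, and values are average log2 ratios of fragment over vehicle from an unpaired t-test. Only proteins with ≥2 unique peptides were used.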

USP46 = USP46 (UniProt P62068)
USP46, sequence (P62068 whole entry): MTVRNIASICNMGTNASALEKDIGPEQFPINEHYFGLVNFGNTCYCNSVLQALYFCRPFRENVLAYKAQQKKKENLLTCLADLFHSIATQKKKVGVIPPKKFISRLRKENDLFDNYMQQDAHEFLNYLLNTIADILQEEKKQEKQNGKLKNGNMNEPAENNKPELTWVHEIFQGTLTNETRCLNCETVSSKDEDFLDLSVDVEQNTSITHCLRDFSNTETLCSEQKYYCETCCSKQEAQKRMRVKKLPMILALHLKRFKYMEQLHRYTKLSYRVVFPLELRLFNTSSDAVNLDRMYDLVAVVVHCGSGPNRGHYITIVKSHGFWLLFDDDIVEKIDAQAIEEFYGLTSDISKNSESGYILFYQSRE
Method in brief: as §1

USP47 = target: T2, USP47 (UniProt Q96K76)
T2 sequence (whole entry): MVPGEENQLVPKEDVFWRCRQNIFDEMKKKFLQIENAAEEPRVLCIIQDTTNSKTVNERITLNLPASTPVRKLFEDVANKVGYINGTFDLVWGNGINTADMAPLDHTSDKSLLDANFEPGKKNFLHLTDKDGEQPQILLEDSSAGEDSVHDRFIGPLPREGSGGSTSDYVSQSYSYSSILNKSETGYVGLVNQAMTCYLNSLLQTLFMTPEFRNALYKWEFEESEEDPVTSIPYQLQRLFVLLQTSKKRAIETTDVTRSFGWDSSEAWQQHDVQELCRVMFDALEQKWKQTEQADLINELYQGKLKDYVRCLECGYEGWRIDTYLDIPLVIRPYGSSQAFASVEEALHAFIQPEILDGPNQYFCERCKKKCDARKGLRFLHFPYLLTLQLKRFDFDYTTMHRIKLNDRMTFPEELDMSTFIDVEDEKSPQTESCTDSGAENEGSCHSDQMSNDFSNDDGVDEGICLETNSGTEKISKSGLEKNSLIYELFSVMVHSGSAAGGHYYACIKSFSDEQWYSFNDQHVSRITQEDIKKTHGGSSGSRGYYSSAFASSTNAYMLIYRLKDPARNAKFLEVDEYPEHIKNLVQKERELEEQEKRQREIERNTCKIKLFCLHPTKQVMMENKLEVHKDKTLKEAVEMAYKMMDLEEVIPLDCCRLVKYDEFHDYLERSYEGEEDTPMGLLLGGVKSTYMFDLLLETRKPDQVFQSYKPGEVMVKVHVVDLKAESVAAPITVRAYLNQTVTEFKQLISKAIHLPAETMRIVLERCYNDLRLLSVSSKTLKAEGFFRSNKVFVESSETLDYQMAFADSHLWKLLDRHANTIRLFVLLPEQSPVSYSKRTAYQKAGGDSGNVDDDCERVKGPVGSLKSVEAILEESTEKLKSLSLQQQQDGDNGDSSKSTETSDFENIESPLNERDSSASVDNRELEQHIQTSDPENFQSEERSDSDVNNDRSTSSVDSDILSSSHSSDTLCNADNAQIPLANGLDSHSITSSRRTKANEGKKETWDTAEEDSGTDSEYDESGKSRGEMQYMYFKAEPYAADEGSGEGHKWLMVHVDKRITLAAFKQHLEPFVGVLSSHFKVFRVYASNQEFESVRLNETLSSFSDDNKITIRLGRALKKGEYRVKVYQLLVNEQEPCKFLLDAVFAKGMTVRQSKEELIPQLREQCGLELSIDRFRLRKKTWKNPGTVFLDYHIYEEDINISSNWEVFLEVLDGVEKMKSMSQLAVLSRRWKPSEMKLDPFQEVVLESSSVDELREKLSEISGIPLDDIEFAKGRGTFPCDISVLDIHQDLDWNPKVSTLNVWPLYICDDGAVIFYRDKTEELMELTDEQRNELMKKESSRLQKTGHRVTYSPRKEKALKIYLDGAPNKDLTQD
Method in brief: as §1

USP48 = target: T3, USP48 (UniProt Q86UV5)
T3 sequence (whole entry): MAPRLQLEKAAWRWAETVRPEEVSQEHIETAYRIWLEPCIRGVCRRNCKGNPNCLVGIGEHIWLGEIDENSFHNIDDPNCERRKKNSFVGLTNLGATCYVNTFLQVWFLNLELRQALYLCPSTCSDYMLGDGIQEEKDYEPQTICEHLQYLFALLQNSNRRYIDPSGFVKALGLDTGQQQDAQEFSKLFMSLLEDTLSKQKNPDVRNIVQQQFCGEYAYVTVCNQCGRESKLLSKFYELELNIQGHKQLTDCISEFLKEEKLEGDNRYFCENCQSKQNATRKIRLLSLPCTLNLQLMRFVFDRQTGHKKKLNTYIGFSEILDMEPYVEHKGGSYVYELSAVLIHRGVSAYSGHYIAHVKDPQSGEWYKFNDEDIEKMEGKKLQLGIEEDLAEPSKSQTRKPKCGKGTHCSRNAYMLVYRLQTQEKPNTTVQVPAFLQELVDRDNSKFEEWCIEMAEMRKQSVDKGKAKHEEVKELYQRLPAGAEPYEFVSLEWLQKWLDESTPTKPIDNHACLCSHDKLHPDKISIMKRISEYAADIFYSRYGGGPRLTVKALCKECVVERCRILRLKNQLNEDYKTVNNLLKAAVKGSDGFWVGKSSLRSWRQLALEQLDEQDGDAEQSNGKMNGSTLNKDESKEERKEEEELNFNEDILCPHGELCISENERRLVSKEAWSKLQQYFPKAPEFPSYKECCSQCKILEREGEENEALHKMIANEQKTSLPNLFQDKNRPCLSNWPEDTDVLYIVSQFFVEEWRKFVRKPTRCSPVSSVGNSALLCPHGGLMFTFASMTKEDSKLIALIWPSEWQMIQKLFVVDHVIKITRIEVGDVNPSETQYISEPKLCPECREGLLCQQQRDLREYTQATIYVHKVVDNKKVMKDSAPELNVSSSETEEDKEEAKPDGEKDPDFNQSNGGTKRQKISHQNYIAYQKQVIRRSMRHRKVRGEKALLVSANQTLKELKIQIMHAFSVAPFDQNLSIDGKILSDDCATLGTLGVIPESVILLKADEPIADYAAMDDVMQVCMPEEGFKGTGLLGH
Method in brief: as §1

USP5 = target: T4, USP5 (UniProt P45974)
T4 sequence (whole entry): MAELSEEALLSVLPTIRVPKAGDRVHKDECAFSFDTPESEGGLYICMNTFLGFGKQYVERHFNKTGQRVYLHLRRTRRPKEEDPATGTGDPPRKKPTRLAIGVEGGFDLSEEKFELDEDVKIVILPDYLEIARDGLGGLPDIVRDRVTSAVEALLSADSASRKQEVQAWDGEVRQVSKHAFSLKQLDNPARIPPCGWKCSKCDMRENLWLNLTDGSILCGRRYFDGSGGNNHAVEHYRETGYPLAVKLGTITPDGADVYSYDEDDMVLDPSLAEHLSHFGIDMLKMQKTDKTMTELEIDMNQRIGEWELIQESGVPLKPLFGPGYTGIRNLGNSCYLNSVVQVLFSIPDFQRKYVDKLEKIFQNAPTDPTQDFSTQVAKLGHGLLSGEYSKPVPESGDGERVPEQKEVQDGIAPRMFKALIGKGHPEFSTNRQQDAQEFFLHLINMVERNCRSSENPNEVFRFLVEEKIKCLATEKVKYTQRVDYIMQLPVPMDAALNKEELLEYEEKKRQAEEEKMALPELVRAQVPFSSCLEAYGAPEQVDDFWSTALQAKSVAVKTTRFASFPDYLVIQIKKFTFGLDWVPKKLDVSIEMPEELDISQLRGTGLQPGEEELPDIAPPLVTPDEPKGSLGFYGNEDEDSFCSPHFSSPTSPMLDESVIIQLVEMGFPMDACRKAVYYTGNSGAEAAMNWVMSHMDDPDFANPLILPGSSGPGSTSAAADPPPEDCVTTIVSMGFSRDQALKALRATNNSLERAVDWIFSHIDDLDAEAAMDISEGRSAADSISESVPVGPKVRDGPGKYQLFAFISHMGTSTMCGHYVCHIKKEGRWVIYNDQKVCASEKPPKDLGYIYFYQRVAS
Method in brief: as §1

USP54 = USP54 (UniProt Q70EL1)
Method in brief: as §1

USP7 = USP7 (UniProt Q93009)
USP7, sequence (Q93009 whole entry, looked up): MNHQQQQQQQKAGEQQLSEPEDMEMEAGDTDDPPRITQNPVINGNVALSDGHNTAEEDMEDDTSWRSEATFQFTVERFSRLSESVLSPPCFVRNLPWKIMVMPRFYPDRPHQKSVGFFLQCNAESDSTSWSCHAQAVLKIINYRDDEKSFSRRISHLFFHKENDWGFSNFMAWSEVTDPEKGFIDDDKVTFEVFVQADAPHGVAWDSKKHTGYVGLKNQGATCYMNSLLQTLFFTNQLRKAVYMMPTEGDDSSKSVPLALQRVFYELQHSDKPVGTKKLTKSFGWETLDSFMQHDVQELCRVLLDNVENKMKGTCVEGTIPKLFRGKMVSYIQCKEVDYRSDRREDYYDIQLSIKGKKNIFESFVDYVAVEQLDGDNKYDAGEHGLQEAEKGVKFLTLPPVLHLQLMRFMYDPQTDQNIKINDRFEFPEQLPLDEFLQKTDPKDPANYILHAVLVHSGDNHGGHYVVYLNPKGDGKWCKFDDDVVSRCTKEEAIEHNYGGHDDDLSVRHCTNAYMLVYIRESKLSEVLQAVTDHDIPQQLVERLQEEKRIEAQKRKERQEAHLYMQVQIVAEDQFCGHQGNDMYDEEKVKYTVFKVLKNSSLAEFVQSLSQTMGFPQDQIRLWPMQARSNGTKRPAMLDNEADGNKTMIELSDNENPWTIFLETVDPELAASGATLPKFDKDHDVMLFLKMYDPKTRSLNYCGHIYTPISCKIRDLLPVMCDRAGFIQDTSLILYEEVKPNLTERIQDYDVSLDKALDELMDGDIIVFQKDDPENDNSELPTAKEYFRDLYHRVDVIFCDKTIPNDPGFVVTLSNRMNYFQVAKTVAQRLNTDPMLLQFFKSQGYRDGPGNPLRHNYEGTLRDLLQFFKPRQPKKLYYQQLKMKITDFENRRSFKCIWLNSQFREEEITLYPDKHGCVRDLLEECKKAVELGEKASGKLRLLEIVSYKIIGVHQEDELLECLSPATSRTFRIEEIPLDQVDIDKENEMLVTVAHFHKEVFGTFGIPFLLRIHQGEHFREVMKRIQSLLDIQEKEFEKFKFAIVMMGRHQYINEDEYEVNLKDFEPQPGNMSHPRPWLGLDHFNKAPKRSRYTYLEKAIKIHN
Method in brief: as §1

USP8 = target: T5, USP8 (UniProt P40818)
T5 sequence (whole entry): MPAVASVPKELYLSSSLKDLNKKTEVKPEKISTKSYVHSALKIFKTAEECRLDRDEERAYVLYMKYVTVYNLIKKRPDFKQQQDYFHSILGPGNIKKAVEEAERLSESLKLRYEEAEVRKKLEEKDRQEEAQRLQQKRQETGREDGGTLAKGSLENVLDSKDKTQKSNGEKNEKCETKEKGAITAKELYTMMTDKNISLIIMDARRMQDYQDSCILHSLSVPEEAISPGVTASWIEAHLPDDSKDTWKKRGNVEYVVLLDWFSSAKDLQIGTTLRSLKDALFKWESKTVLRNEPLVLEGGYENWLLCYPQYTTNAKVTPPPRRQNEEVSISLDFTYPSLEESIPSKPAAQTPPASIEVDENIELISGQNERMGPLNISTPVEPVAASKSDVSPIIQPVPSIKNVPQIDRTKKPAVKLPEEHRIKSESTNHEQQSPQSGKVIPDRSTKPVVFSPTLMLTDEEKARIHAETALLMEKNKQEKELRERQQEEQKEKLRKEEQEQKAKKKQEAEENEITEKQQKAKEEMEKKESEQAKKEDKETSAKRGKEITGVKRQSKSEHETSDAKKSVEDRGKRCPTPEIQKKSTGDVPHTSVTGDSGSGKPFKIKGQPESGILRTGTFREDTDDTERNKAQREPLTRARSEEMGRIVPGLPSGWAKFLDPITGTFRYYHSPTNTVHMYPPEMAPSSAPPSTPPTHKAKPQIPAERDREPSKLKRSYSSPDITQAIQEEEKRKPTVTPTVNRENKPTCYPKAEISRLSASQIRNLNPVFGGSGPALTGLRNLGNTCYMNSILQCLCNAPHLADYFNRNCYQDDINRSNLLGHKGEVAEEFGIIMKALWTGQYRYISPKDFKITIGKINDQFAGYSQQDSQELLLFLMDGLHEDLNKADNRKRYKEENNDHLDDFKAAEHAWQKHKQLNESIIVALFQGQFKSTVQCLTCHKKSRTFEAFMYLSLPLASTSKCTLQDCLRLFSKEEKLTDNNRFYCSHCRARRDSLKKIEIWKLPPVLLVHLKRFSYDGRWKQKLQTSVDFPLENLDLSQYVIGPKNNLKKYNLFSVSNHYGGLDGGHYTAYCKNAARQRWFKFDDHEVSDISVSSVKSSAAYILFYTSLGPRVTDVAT
Method in brief: as §1

USP9X = USP9X (UniProt Q93008)
USP9X, sequence (Q93008 whole entry): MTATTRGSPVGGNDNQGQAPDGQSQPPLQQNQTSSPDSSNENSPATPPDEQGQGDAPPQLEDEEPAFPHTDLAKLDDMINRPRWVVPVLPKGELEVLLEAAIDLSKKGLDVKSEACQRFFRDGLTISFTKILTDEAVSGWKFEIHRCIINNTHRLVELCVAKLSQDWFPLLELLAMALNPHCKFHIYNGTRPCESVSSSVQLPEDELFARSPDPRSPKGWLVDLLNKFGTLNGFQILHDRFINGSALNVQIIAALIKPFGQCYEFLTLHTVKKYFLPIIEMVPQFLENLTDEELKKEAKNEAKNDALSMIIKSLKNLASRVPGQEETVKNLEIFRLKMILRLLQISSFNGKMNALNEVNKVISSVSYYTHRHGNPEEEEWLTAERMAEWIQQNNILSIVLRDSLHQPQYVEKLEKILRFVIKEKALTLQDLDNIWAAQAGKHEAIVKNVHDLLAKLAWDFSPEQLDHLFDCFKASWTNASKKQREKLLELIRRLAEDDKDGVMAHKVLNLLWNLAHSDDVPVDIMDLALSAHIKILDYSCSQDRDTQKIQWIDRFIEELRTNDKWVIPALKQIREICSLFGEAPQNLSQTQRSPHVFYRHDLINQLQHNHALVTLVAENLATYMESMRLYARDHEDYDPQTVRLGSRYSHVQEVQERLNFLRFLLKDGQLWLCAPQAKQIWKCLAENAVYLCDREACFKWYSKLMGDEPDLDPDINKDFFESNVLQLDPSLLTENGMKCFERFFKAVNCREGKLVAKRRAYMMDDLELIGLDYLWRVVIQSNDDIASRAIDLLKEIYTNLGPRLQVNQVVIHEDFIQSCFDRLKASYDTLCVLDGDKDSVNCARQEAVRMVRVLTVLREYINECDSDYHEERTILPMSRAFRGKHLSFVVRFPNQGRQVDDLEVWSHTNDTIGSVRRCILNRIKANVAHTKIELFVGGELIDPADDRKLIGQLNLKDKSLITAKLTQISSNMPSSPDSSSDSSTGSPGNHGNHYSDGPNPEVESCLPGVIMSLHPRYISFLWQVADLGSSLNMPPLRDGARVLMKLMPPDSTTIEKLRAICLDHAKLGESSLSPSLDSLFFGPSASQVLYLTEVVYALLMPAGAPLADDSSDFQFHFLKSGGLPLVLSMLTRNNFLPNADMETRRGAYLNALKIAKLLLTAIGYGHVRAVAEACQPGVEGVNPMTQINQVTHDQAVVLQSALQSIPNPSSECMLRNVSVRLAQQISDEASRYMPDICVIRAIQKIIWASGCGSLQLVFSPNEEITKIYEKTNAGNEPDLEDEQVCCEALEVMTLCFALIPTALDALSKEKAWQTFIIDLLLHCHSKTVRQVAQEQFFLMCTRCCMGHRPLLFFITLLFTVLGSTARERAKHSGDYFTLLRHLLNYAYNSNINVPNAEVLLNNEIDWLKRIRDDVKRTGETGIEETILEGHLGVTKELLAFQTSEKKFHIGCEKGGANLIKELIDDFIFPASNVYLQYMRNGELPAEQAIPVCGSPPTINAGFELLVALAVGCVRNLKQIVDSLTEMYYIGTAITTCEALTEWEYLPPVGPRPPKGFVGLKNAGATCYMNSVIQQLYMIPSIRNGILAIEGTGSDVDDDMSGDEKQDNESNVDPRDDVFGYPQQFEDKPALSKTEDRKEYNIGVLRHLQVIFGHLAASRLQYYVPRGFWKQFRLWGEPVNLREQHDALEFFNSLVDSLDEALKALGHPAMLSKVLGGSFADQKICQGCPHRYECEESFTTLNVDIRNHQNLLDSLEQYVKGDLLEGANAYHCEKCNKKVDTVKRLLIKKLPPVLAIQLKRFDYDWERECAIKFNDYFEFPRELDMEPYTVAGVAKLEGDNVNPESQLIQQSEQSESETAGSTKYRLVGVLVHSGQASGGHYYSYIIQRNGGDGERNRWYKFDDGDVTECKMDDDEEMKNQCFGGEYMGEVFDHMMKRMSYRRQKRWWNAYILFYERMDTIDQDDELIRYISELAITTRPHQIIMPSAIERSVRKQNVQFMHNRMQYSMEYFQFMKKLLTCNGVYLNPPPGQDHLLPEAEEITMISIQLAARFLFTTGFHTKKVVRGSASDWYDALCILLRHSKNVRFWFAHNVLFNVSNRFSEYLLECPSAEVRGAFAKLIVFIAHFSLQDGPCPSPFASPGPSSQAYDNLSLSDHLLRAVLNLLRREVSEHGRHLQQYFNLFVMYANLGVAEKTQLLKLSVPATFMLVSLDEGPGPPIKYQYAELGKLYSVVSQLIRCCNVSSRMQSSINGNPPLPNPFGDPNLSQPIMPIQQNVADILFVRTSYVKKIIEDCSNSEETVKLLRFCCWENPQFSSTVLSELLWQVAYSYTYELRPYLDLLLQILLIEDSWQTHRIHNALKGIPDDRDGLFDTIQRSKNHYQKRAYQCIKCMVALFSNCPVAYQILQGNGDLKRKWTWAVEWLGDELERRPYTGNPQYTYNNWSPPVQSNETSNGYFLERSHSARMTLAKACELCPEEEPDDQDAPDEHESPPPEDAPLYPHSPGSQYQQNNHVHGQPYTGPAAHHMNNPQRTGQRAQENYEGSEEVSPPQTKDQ
Method in brief: as §1

UniProt O00487 = target: UniProt O00487
UniProt O00487, sequence (O00487 whole entry): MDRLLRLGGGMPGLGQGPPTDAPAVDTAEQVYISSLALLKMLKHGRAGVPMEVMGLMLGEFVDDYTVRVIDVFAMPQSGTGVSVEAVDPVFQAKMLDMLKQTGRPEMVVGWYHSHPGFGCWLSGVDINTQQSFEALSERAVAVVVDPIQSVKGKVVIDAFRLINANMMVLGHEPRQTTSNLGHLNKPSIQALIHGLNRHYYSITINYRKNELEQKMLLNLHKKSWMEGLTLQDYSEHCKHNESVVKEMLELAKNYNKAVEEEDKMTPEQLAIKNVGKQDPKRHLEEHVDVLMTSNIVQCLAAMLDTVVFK
Method in brief: as §1

Measured: log2 ratio of Biotin-Ahx-Ub-VS probe labelling

O=C(CCl)N1CCOCCC1c1ccccc1 (stereo not given)
inactive: USP42 0.345 | USP46 -0.0581 | USP47 -0.596 | USP48 0.0099 | USP5 0.135 | USP54 0.504 | USP7 -0.526 | USP8 -0.109 | USP9X -0.168 | UniProt O00487 -0.00106
